This passage reports outcome and AC50 results from PubChem BioAssay (EPA / NIEHS).

The source made the active and inactive calls. The calls were made as follows: active = hit-call score of the fitted dose curve at least 0.9, where 1 is the maximum; inactive = score below 0.9.

By AC50 is commonly meant the concentration giving half of the maximal activity seen.

Holding throughout (details): mRNA level, 48 h; actives raise or lower the signal
Read-out in experiment [1]: Pro-epidermal growth factor (Homo sapiens) (UniProt P01133)
Put plainly: LTEA_HepaRG_EGF: Life Technologies and Expression Analysis (LTEA) Assay for Epidermal growth factor (EGF) using HepaRG (AID 2283489). In outline: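 Differentiated human HepaRG cells, plated 48 h then switched to serum-free induction medium, were exposed for 48 h to test chemicals (8-point half-log series, top 100 uM, 0.5% DMSO). EGF mRNA was quantified by qRT-PCR, normalized to ACTB, GAPDH, POLR2A.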

Read-out in experiment [2]: Early growth response protein 1 (EGR1) transcription factor, EGR1 (gene 1958)
Put plainly: LTEA_HepaRG_EGR1: Life Technologies and Expression Analysis (LTEA) Assay for Early growth response protein 1 (EGR1) transcription factor using HepaRG (AID 2283490). An outline of the steps: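 HepaRG, 48 h exposure, 8-pt half-log series from 100 uM, 0.5% DMSO vehicle; EGR1 transcript by TaqMan qRT-PCR (Fluidigm array), housekeeping-normalized; bidirectional fit relative to DMSO baseline.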

Read-out in experiment [3]: Ezrin (EZR), EZR (gene 7430)
Nature of the experiment: LTEA_HepaRG_EZR: Life Technologies and Expression Analysis (LTEA) Assay for Ezrin (EZR) using HepaRG (AID 2283491). In outline: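 Read-out is EZR transcript level by qRT-PCR, normalized to three housekeeping genes and fitted bidirectionally against the DMSO control. Human HepaRG cells received test chemicals for 48 h at eight half-log concentrations up to 100 uM in 0.5% DMSO.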

Read-out in experiment [4]: Cytochrome P450 3A7 (Homo sapiens) (UniProt P24462)
Put plainly: LTEA_HepaRG_CYP3A7: Life Technologies and Expression Analysis (LTEA) Assay for CYP3A7 using HepaRG (AID 2283492). In outline:
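HepaRG cells plated 48 h, then dosed in serum-free induction medium for 48 h at 8 concentrations (top 100 uM, half-log steps, 0.5% DMSO). CYP3A7 mRNA by qRT-PCR, normalised to ACTB/GAPDH/POLR2A; bidirectional fit versus DMSO.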

Read-out in a further experiment: CYP3A5 (gene 1577)
Nature of the experiment: LTEA_HepaRG_CYP3A5: Life Technologies and Expression Analysis (LTEA) Assay for CYP3A5 using HepaRG (AID 2283493). In outline:
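qRT-PCR read-out: CYP3A5 transcript in HepaRG lysates, housekeeping-normalized (ACTB/GAPDH/POLR2A), fitted bidirectionally against 0.5% DMSO baseline. Exposure 48 h, eight half-log concentrations up to 100 uM, duplicates.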

Read-out in experiment [5]: Fatty Acid-Binding Protein 1 (FABP1), FABP1 (gene 2168)
Put plainly: LTEA_HepaRG_FABP1: Life Technologies and Expression Analysis (LTEA) Assay for Fatty Acid-Binding Protein 1 (FABP1) using HepaRG (AID 2283494). In outline: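 qRT-PCR readout of FABP1 transcript (normalized to three housekeeping genes) after 48 h chemical exposure of HepaRG cells; eight concentrations, half-log steps, max 100 uM, 0.5% DMSO vehicle; gain or loss fitted relative to DMSO baseline.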

Read-out in experiment [6]: Cytochrome P450 4A22 (Homo sapiens) (UniProt Q5TCH4)
Put plainly: LTEA_HepaRG_CYP4A22: Life Technologies and Expression Analysis (LTEA) Assay for Cytochrome P450 4A22 (CYP4A22) using HepaRG (AID 2283495). An outline of the steps:
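qRT-PCR of CYP4A22 mRNA (Fluidigm TaqMan, normalized to three housekeeping genes) after 48 h chemical exposure of HepaRG cells; 8-point half-log series, top 100 uM, 0.5% DMSO vehicle. Bidirectional curve fitting vs DMSO baseline.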

Read-out in experiment [7]: Cytochrome P450 7A1 (Homo sapiens) (UniProt P22680)
Nature of the experiment: LTEA_HepaRG_CYP7A1: Life Technologies and Expression Analysis (LTEA) Assay for Cytochrome P450 7A1 (CYP7A1) using HepaRG (AID 2283496). An outline of the steps:
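Using 0.5% DMSO as vehicle and baseline, chemicals were tested in duplicate over an 8-point range from 100 uM on HepaRG cells for 48 h; qRT-PCR signals were normalised to ACTB, GAPDH and POLR2A.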

Read-out in experiment [8]: Glutathione S-Transferase (GSTA2), GSTA2 (gene 2939)
Put plainly: LTEA_HepaRG_GSTA2: Life Technologies and Expression Analysis (LTEA) Assay for Glutathione S-Transferase (GSTA2) using HepaRG (AID 2283497). In outline: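 qRT-PCR readout of GSTA2 transcript, normalized to three housekeeping genes, fitted bidirectionally against 0.5% DMSO baseline. Differentiated HepaRG cells received compound for 48 h at 8 concentrations (top 100 uM, half-log steps).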

Read-out in experiment [9]: Glutamate-cysteine ligase catalytic (GCLC), GCLC (gene 2729)
Put plainly: LTEA_HepaRG_GCLC: Life Technologies and Expression Analysis (LTEA) Assay for Glutamate-cysteine ligase catalytic (GCLC) using HepaRG (AID 2283498). In outline:
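HepaRG, 48 h exposure, 8-pt half-log series from 100 uM, 0.5% DMSO vehicle; TaqMan qRT-PCR for GCLC mRNA, housekeeping-normalized; bidirectional curve fit vs DMSO baseline.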

Read-out in experiment [10]: growth arrest and DNA damage 45 (GADD45G), GADD45G (gene 10912)
Nature of the experiment: LTEA_HepaRG_GADD45G: Life Technologies and Expression Analysis (LTEA) Assay for growth arrest and DNA damage 45 (GADD45G) using HepaRG (AID 2283499). An outline of the steps:
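Differentiated human HepaRG cells in serum-free induction medium were exposed for 48 h to 8 half-log concentrations up to 100 uM in 0.5% DMSO, in duplicate. GADD45G mRNA was measured by TaqMan qRT-PCR, normalised to ACTB, GAPDH and POLR2A, and fitted bidirectionally against DMSO.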

Read-out in experiment [11]: Glutamate-cysteine ligase regulatory (GCLM), GCLM (gene 2730)
Nature of the experiment: LTEA_HepaRG_GCLM: Life Technologies and Expression Analysis (LTEA) Assay for Glutamate-cysteine ligase regulatory (GCLM) using HepaRG (AID 2283500). In outline: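 HepaRG, 48 h dosing, 100 uM top, half-log x8, 0.5% DMSO vehicle. Readout: GCLM mRNA by TaqMan qRT-PCR, housekeeping-normalized (ACTB/GAPDH/POLR2A). Curves fit bidirectionally vs DMSO baseline.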

Read-out in experiment [12]: Glutathione S-transferase M3 (GSTM3), GSTM3 (gene 2947)
Put plainly: LTEA_HepaRG_GSTM3: Life Technologies and Expression Analysis (LTEA) Assay for Glutathione S-transferase M3 (GSTM3) using HepaRG (AID 2283501). An outline of the steps: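 Differentiated HepaRG cells in serum-free induction medium were exposed in duplicate for 48 h to 8 half-log concentrations up to 100 uM in 0.5% DMSO. GSTM3 mRNA was measured by TaqMan qRT-PCR, normalized to ACTB/GAPDH/POLR2A, and fitted bidirectionally versus DMSO.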

Read-out in experiment [13]: Heat shock 70 kDa protein 1 (HSPA1A), gene 3303
Nature of the experiment: LTEA_HepaRG_HSPA1A: Life Technologies and Expression Analysis (LTEA) Assay for Heat shock 70 kDa protein 1 (HSPA1A) using HepaRG (AID 2283502). An outline of the steps:
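HepaRG, 48 h exposure, 8-pt half-log CRC from 100 uM in 0.5% DMSO, duplicates. Readout: TaqMan qRT-PCR of HSPA1A mRNA, housekeeping-normalized (ACTB/GAPDH/POLR2A). Bidirectional fit vs 0.5% DMSO baseline.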

Read-out in experiment [14]: Hypoxia-inducible factor 1-alpha (Homo sapiens) (UniProt Q16665)
Nature of the experiment: LTEA_HepaRG_HIF1A: Life Technologies and Expression Analysis (LTEA) Assay for Hypoxia-inducible factor 1 (HIF1A) Trancription factor using HepaRG (AID 2283503). In outline: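 Gain- or loss-of-signal HIF1A mRNA changes are fitted against a DMSO baseline. HepaRG cultures receive eight concentrations, highest 100 uM, for 48 h in serum-free induction medium with 0.5% DMSO.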

Read-out in experiment [15]: 3-Hydroxy-3-Methylglutaryl-CoA Synthase 2 (HMGCS2), HMGCS2 (gene 3158)
Put plainly: LTEA_HepaRG_HMGCS2: Life Technologies and Expression Analysis (LTEA) Assay for 3-Hydroxy-3-Methylglutaryl-CoA Synthase 2 (HMGCS2) using HepaRG (AID 2283504). An outline of the steps:
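Differentiated human HepaRG cells were exposed in duplicate for 48 h in serum-free induction medium to eight concentrations (top 100 uM, half-log steps, 0.5% DMSO). HMGCS2 mRNA was quantified by TaqMan qRT-PCR, normalised to ACTB, GAPDH and POLR2A, then fitted bidirectionally against DMSO.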

Read-out in a further experiment: HGF (gene 3082)
Nature of the experiment: LTEA_HepaRG_HGF: Life Technologies and Expression Analysis (LTEA) Assay for Hepatocyte Growth Facto (HGF) using HepaRG (AID 2283505). An outline of the steps: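 Differentiated human HepaRG cells in serum-free induction medium were exposed in duplicate for 48 h to eight concentrations (top 100 uM, half-log steps, 0.5% DMSO). HGF mRNA was quantified by qRT-PCR, normalized to ACTB, GAPDH and POLR2A.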

Read-out in experiment [16]: Insulin Like Growth Factor 1 (IGF1), IGF1 (gene 3479)
Nature of the experiment: LTEA_HepaRG_IGF1: Life Technologies and Expression Analysis (LTEA) Assay for Insulin Like Growth Factor 1 (IGF1) using HepaRG (AID 2283506). An outline of the steps:
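qRT-PCR readout of IGF1 mRNA, normalized to three housekeeping genes, after 48 h chemical exposure of HepaRG cells. Concentrations: 8-point half-log series, top 100 uM, 0.5% DMSO vehicle. Gain or loss fitted against DMSO baseline.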

Read-out in experiment [17]: Insulin-like growth factor-binding protein 1 (IGFBP1), IGFBP1 (gene 3484)
Put plainly: LTEA_HepaRG_IGFBP1: Life Technologies and Expression Analysis (LTEA) Assay for Insulin-like growth factor-binding protein 1 (IGFBP1) using HepaRG (AID 2283508). An outline of the steps:
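Differentiated human HepaRG cells in serum-free induction medium were exposed in duplicate for 48 h to eight concentrations, top 100 uM with half-log dilutions, in 0.5% DMSO. Transcript levels came from qRT-PCR normalised to ACTB, GAPDH and POLR2A, fitted bidirectionally against DMSO.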

Read-out in experiment [18]: Interleukin 6 (IL6), IL6 (gene 3569)
Nature of the experiment: LTEA_HepaRG_IL6: Life Technologies and Expression Analysis (LTEA) Assay for Interleukin 6 (IL6) using HepaRG (AID 2283509). In outline:
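qRT-PCR read-out of IL6 transcript, normalized to three housekeeping genes, after 48 h chemical exposure of HepaRG cells; 8-point half-log series, top 100 uM, 0.5% DMSO vehicle. Bidirectional curve fitting against DMSO baseline.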

Hypoxia-inducible factor 1-alpha (Homo sapiens), sequence (Q16665 whole entry, looked up): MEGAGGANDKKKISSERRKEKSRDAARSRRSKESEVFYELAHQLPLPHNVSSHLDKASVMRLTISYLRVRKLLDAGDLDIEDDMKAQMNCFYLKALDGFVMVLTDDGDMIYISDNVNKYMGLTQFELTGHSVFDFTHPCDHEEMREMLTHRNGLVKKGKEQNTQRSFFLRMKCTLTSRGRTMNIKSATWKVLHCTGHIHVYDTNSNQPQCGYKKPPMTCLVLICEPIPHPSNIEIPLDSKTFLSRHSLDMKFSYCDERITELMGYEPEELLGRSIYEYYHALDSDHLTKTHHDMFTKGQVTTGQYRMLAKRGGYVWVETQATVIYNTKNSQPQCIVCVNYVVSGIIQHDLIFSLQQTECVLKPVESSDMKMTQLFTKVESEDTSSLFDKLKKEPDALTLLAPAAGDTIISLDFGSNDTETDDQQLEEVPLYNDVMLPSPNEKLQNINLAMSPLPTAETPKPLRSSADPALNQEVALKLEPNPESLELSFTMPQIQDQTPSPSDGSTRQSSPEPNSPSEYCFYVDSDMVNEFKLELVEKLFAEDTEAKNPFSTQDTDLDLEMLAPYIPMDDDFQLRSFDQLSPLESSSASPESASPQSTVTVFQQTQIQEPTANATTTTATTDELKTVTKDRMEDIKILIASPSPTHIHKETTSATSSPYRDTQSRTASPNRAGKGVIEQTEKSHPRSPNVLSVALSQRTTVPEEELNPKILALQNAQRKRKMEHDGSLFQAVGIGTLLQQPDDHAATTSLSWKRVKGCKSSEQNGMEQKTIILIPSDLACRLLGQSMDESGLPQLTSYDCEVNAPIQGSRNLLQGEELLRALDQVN
Cytochrome P450 3A7 (Homo sapiens), sequence (P24462 whole entry, looked up): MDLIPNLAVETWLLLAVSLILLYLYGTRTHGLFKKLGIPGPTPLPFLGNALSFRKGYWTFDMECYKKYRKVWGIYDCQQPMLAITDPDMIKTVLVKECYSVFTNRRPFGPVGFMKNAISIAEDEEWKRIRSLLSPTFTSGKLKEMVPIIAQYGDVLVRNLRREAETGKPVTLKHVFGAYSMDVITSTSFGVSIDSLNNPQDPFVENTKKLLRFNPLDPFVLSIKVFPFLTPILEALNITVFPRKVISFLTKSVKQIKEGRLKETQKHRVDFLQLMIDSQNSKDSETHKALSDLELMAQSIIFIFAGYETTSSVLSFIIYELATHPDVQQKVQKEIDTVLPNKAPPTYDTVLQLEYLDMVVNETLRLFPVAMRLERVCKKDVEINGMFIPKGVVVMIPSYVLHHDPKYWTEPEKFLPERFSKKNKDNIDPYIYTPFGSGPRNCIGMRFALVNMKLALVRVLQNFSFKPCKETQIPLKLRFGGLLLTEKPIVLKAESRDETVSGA

On to `C[C@]12CCC(=O)C[C@@H]1CC[C@@H]1[C@@H]2CC[C@]2(C)[C@@H](O)CC[C@@H]12`, for which the outcome (in experiment [1]; in experiment [2]; in experiment [3]; in [4]; in the experiment with CYP3A5 (gene 1577); in experiment [5]) was inactive. Further, the result in experiment [7], in experiment [8], in [9], in experiment [10], in [11] and in [12] was inactive. The outcome (in experiment [13]; in experiment [14]; in experiment [15]; with HGF (gene 3082); in [16]; in experiment [17]) was inactive. Besides, in experiment [18], the outcome was inactive. In addition, the AC50 in experiment [6] was 28.8 µM (active).
For `CCOP(=S)(OCC)Oc1nc(Cl)c(Cl)cc1Cl`, the outcome (in experiment [1]; in experiment [2]; in experiment [3]; in experiment [4]; with CYP3A5 (gene 1577); in experiment [6]) was inactive. For the same molecule, the outcome in experiment [8], in experiment [9], in experiment [10], in experiment [11], in [12] and in experiment [13] was inactive. Also, the molecule was classed as inactive (in [14]; in experiment [15]; in the experiment with HGF (gene 3082); in experiment [16]; in experiment [17]; in experiment [18]). Further, the AC50 in experiment [5] and in experiment [7] was 50 µM (active) in each case.
Take `C[C@@H]1C[C@@H]([C@H](O)CC2CC(=O)NC(=O)C2)C(=O)[C@@H](C)C1`: the AC50 is 2.36 µM (active) in experiment [1]; 91.8 µM (active) in experiment [2]; 10.8 µM (active) in [3]; 13.2 µM (active) in experiment [5]; 26.6 µM (active) in experiment [8]; 33.3 µM (active) in experiment [9]. Besides, the AC50 in experiment [10] was 2.24 µM (active); in experiment [11] it was 17.9 µM (active); in experiment [12], 5.85 µM (active); in experiment [13], 30.6 µM (active); in experiment [14], 9.18 µM (active); in experiment [15], 27 µM (active). Also, the AC50 in the experiment with HGF (gene 3082) was 71.7 µM (active); in experiment [16] it was 9.09 µM (active); in [17], 22.3 µM (active); in experiment [18], 11.8 µM (active).
On to `O=[N+]([O-])c1ccc(O)c([N+](=O)[O-])c1`, for which the AC50 in experiment [1] is 12.9 µM (active); in experiment [2], 12.5 µM (active); in [4], 16.4 µM (active); in the experiment with CYP3A5 (gene 1577), 10.6 µM (active); in experiment [5], 18.7 µM (active); in [6], 27.8 µM (active). In addition, the AC50 in experiment [7] is 25.6 µM (active); in experiment [8] it was 17 µM (active); in experiment [10] it was 90.6 µM (active); in [11], 12.2 µM (active); in experiment [12], 12.7 µM (active); in [14] it was 44.8 µM (active). In addition, the AC50 in experiment [15] was 22.9 µM (active); in [16], 27.9 µM (active); in [17], 13.3 µM (active); in experiment [18], 60.3 µM (active). Besides, the result (in experiment [3]; in [13]; in the experiment with HGF (gene 3082)) was inactive.
